These results are taken from PubChem BioAssay (NCI).

“And” between values parts separate entries of the source, which are not always exact repeats. Equal values may be shown once. Compounds without any hit were thinned out: in the full panel of roughly 83,000, 20% have a hit.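 Treatment: one concentration, 48 hours, 96-well format. Scoring: percent growth, with anything below 10 considered active.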 A number with no mark means an inactive call. The source made the active and inactive calls.

For the assay, the system named is MDA-MB-468 breast. In words: NCI-60 one-dose screen, 48 h (100 = growth as untreated, 0 = no growth, -100 = all killed). To be noted: 10 µM unless noted.
For the compound `IP(CCCSc1n(Cc2ccc3ccccc3c2)c(-c2ccccc2)c(-c2ccccc2)[n+]1Cc1ccc2ccccc2c1)(c1ccccc1)(c1ccccc1)c1ccccc1`, the growth is -21.5% (active).
Take `N#C/C(=C1\SC(=O)CN1c1ccccc1)c1nc2ccccc2s1`: the growth is 115%.
For the compound `NCCn1cc(-c2nc(-c3c[nH]c4ncccc34)cs2)c2cc(Br)ccc21`, the growth is 66%.
`CN1CCN(c2ccc(C(=O)/C=C/c3cc(F)cc(C(F)(F)F)c3)cc2)CC1`: the growth is 31.5%.
Next, `CCSc1ccc([C@@H]2[C@@H](O)C(=O)N2c2cc(OC)c(OC)c(OC)c2)cc1`: 40.2%.
Regarding `CSC1=N/C(=C\c2cccc(OCc3ccc(Cl)cc3)c2)C(=O)N1`, the growth is 68.6%.
Regarding `COC12C=C/C(=C(/C(=O)OCc3ccccn3)C(=O)CCCCCCCCC3(OC)C=C/C(=C(/C(=O)OCc4ccccn4)C(=O)CCCCCCCC1)O3)O2`, the growth was -32.5% (active).
For `CC(C)(C)c1nn(-c2ccccc2)c2c1CC1(CN2Cc2ccc(Cl)cc2)C(=O)c2ccccc2C1=O`, the growth was 88.1%.
Turning to `CCCCCCCCCCCC[n+]1c(C)cc(N)c2ccccc21`, the growth is -34% (active).
As for `COc1ccc2c(c1)CC/C(=C\c1cncc(Br)c1)C2=O`, the growth is 99.4%.
With `CCc1cccc2c1S/C(=C/c1ccc(OC)cc1)C2=O`, the growth is 27.3%.
Turning to `COS(=O)(=O)CCN(CCOS(C)(=O)=O)S(C)(=O)=O`, the growth is 104%.
In the case of `O=S(=O)(NCCCNc1nccc(-c2c(-c3cccc(F)c3)nc3sccn23)n1)c1cccc(F)c1`, the growth was 33%.
Turning to `COc1cc(N=Nc2cc(S(=O)(=O)O)cc3cc(S(=O)(=O)O)cc(O)c23)c(C)cc1N=Nc1c(S(=O)(=O)O)cc2cc(Nc3ccccc3)ccc2c1O`, the growth was 115%.
`COc1ccc(-c2ccc3c(N4CCOC[C@@H]4C)nc(N4CCOC[C@@H]4C)nc3n2)cc1CO`: the growth was -27.4% (active).
`COC(=O)CNC(=O)c1cccc(-c2cc(=O)c3c(OC)c(OC)c(OC)cc3o2)c1`: the growth was 89.8%.
Turning to `COc1ccc(CC(C#N)c2ccc(Cl)cc2)cc1` (stereo unspecified), the growth was 24%.
For the compound `COc1ccc(/C=C2\N=C(c3cccnc3)N(c3ccccc3)NC2=O)cc1`, the growth was 94.1%.
Consider `CSc1nc(N)c(N)c(N)n1`, for which the growth is 114%.
`O=C1C=CC(n2cc(F)c(=O)[nH]c2=O)O1` (stereo unspecified): the growth is 85.3%.
Take `COc1ncc2cc1NS(=O)(=O)c1cccc(c1)C(=O)NCC1=CC=C(S1)c1ncnc3c1SC2=C3C`: the growth is -34.5% (active).
As for `O=[N+]([O-])c1cccc(N=C(Nc2cccc([N+](=O)[O-])c2)c2ccccc2)c1`, the growth was 43.2%.
Under `CCN(CC)c1ccc(C=O)c(OCc2cn(CC(=O)Nc3ccc(Cl)cc3)nn2)c1` stands 63.5%; under `Cc1ccc(C(=O)C(Br)C(Br)c2ccccc2)cc1` (stereo unspecified), 42.8%.
In the case of `CCOC(=O)c1cnn(CC(O)c2ccc(F)cc2)c1NC(=O)Nc1ccccc1F` (stereo unspecified), the growth was 85.8%.
Next, `S=C(c1cccs1)N1CCN(c2cccc(Cl)c2)CC1`: 85.8%; `Cn1c(=O)n(-c2ccc(C(C)(C)C#N)cc2)c2c3cc(-c4cnc5ccccc5c4)ccc3ncc21`: -24.6% (active) and -48.4% (active); `CN(CC(=O)N(Cc1ccc(C2CCCCC2)cc1)c1ccc(C(=O)O)cc1)S(=O)(=O)c1c(F)c(F)c(F)c(F)c1F`: -86.6% (active).
In the case of `CCN1CCN(c2nc(NNC(=O)Cc3ccccc3)nc(N3CCN(C(c4ccccc4)c4ccccc4)CC3)n2)CC1`, the growth is 12.2%.
As for `O=C(CSc1nnc(-c2ccc(Cl)cc2)n1-c1ccccc1)Nc1cccc(Cl)c1`, the growth was 79.8%.
Next, `CC/C(=C(/c1ccc(Cl)cc1)c1ccc(OCCN2CCCCC2)cc1)c1ccc(OC)cc1`: 26.5%.
On to `Cc1nc2cc(Nc3nc(NCCO)nc(Nc4ccc(F)cc4)n3)ccc2n1Cc1ccccc1`, for which the growth was 99.2%.
For `COc1cc(C2CC(c3cc(OC)c(OCCCOc4ccc(-n5c(/C=C/c6ccccc6)nc6ccccc6c5=O)cc4)c(OC)c3)=NO2)cc(OC)c1OC` (stereo unspecified), the growth is 104%.
Turning to `CC(C)Cc1cc(CNC(=O)C2[C@H]3CN(C(=O)c4ccccc4)C[C@@H]23)nn1-c1ccccc1` (stereo partly specified), the growth is 88.9%.
Take `COc1ccc2cc3[n+](cc2c1OC)CCc1cc2c(cc1-3)OCO2`: the growth is 1.68% (active).
For the compound `COc1ccc2c(c1)C(=O)c1c-2c(OCCCN(C)C)nc2cc(Br)ccc12`, the growth is 67.5%.
